Assay outcomes: PubChem, National Center for Advancing Translational Sciences (NCATS)
DT40 TDP1 CPT: DT40-hTDP1 cell growth loss with CPT; chicken DT40 Tdp1-/-;hTDP1 cells + 20 nM CPT, ATP luminescence, 48 h; Potency, µM (doses to about 46.2 µM), for inactives: at the highest dose activity change, negative = growth inhibition, most hits filed as inhibitors; actives 12% (n = 420,000); AID 686979; further: potency means the concentration at half of the fitted maximal effect; nearly all actives have a fitted effect of over 55% in size
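Cell growth measured by CellTiter-Glo luminescence after a minimum 48 h, 37 C compound exposure with 20 nM CPT in Tdp1-knockout DT40 cells stably expressing hTDP1, seeded 400/well; qHTS titration format.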
IL-1B inflam inh: blocks inflammasome-driven IL-1 beta release | THP-1 LPS/ATP IL-1B secretion, AlphaLISA, 16 h; active compounds read low | activity change, % at 57.5 µM | actives 4.7% (n = 360,000) | AID 743279; in the data active means activity change below about -50%; inconclusive means mostly about -30% to -49%
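Secreted IL-1B measured by AlphaLISA bead assay after 16 h compound exposure of THP-1 cells; compounds (final up to 57.5 uM) added 1 h before LPS (250 ng/mL) and ATP (1.25 mM) stimulation; lower signal means less secretion.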
DT40 TDP1 no CPT: qHTS for Inhibitors of human tyrosyl-DNA phosphodiesterase 1 (TDP1): qHTS in cells in absence of CPT; DT40 Tdp1-/- hTDP1 cells, no CPT, ATP luminescence, 48 h; Potency, µM (series often up to 46.2 µM), inactives show at the top dose activity change, negative = growth inhibition, hits mostly inhibitors; actives 15% (n = 420,000); AID 686978, 2013; further: potency means the concentration at half of the fitted maximal effect; nearly all actives have a fitted effect of over 55% in size
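Cells were dispensed at 400 per well, compounds added by pin tool, plates incubated ≥48 hr at 37 °C, then CellTiter-Glo added for 30 min at room temperature before luminescence reading. Line: DT40 Tdp1-/- complemented with hTDP1; camptothecin omitted.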
HT1080 IDH1KD tx: kills HT-1080 cells with IDH1 knockdown | HT-1080 IDH1 knockdown viability, ATP luminescence, 48 h | actives 2% (n = 360,000) | Potency, µM (titrated, usually from 46.1 µM), inactives show top-dose activity, negative = toxicity, most hits filed as cytotoxic | AID 686971;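 further: potency means the concentration at half of the fitted maximal effect; 0% = DMSO wells and -100% = cell-free medium wells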
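Luminescent ATP read-out (CellTiter-Glo, 10 min at room temperature) after 48 h compound exposure at 37 °C gave viability of IDH1-knockdown HT-1080 cells. Activity was normalised to DMSO and cell-free wells, then fitted as concentration-response curves.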
HT1080NT lethal: kills 2HG-producing HT-1080-NT fibrosarcoma cells; HT-1080-NT fibrosarcoma viability, CellTiter-Glo ATP luminescence, 48 h; Potency, µM (doses to about 46.1 µM), for inactives: at the highest dose activity, negative = less viability, actives largely listed as cytotoxic; actives 1.6% (n = 360,000); AID 686970;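 further: NT is the 2HG producing partner of a matched IDH1 knockdown line; potency means the concentration at half of the fitted maximal effect; 0% = DMSO-treated cells and -100% = media-only wells without cells; nearly all actives have a fitted effect of over 55% in size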
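Fibrosarcoma NT cells, 750 per well in 5% FBS RPMI, were exposed to compound for 48 hours. Viability: CellTiter-Glo luminescence.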
ALOX12 inh: ALOX12 (human) lipoxygenase inhibition. Potency, µM (doses to about 108 µM), for inactives: at the top dose activity change, negative = inhibition, actives largely listed as inhibitors. P18054. actives 1.1% (n = 580,000). purified 12hLO, xylenol orange hydroperoxide absorbance; further: potency means the concentration at half of the fitted maximal effect
Target sequence (P18054 whole entry, looked up): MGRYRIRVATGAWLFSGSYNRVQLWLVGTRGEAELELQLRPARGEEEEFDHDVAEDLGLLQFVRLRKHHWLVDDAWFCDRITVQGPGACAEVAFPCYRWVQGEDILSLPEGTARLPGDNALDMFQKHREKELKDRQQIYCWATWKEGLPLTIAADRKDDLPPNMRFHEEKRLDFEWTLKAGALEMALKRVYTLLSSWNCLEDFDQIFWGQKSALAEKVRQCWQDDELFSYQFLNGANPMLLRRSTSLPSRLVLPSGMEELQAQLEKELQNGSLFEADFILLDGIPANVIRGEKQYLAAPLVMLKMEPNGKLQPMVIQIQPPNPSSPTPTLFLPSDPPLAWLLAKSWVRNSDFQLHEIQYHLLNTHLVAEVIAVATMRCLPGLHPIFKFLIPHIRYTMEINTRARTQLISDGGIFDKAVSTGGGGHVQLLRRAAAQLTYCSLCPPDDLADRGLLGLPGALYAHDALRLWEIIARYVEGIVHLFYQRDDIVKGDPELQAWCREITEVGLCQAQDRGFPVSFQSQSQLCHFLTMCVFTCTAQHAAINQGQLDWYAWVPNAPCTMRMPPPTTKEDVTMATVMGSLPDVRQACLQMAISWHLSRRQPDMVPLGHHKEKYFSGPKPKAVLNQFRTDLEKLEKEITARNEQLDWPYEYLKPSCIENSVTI
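Purified human 12hLO at 150 nM in 25 mM Hepes, 0.01% Triton X-100, pH 7.0, preincubated 15 min at room temperature with compound. Reaction started with 40 uM arachidonic acid, 30 min at room temperature. Hydroperoxide measured by Fe-xylenol orange, 573/405 nm absorbance ratio.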
An asterisk follows results filed as active; i = inactive; ? = inconclusive; . = not tested or not shown; ! = repeats disagree; [ ] = dose if it differs, or a comment. This excerpt belongs to a sample that is enriched for hits. Unless noted, the call rests on the fitted dose curve; in most records, active means well fitted curve in the direction sought with a large enough effect; inconclusive means small, poorly fitted or top-dose-only effect, or another doubt; inactive means no such curve, though single readings can be large; an effect the other way counts as inactive or inconclusive. Unless noted, on the % scale 0 is the no-effect control and ±100 the full control effect.

SMILES | DT40 TDP1 CPT | IL-1B inflam inh | DT40 TDP1 no CPT | HT1080 IDH1KD tx | HT1080NT lethal | ALOX12 inh
O=C1Nc2ccccc2/C1=C/c1nc2ccccc2c(=O)n1-c1ccc(O)cc1 | ? | . | ? | ? | ? | -5%
COc1ccc(Nc2nc(N)nc(CSc3nc4ccccc4s3)n2)cc1 | 15µM* | . | 16µM* | . | . | -17%
OC1(c2ccccc2)CCNC2CCCCC21 (stereo not drawn) | 18µM* | -21 | ? | 2% | 1% | -26%
CCOC(=O)[C@]12Cc3cc(Cl)ccc3[C@H]1N(CC(=O)OC)C(=O)c1ccccc12 | 9.2µM* | . | 4.1µM* | 7.3µM* | 5.8µM* | .
COCC1CN(C2CCC2)CC12CCN(Cc1cccnc1)CC2 (stereo not drawn) | . | . | . | . | . | 92%
CCn1c(O)c(/C=N/NC(=O)c2ccccc2)c(=O)n(CC)c1=S | ? | 138 | 29µM* | -8% | 0% | 4%
CSc1ccccc1C(=O)C1CCCN(Cc2cccc(C)n2)C1 (stereo not drawn) | ? | -75* | ? | ? | ? | -8%
COc1ccc(CN2CCN(C(=O)COc3cccc(C)c3)CC2)c(OC)c1 | ? | -11 | ? | -18% | 4% | ?
CC1CCCC(C)N1/N=C/c1c[nH]c2ccc(Br)cc12 (stereo not drawn) | ? | -93* | ? | ? | 21µM* | ?
CC12Cc3cnoc3C=C1CCC1C2CCC2(C)C1CCC2(C)O (stereo not drawn) | ? | -50* | ? | 2% | 3% | ?
O=C1NCN(c2ccccc2)C12CCN(C(c1cccc3ccccc13)c1nnnn1Cc1ccccc1)CC2 (stereo not drawn) | 18µM* | ? | 23µM* | ? | ? | -6%
CCc1ccc(CNCCc2ccc(F)cc2)cc1 | ? | -83* | ? | -22% | -27% | -23%
Cc1c(C(=O)Cn2cnc3ccccc32)c2ccccc2n1C | . | . | . | . | . | 38%
COc1ccc(Cl)cc1NC(=O)c1sc2nc3c(cc2c1N)N1CCC3CC1 | 1% | . | -24% | . | . | ?
CN1CCC(N(C)c2nc(-c3ccc([N+](=O)[O-])cc3)nc3ccccc23)CC1 | 8.2µM* | -96* | 12µM* | ? | ? | ?
CCn1ccnc1CN1CCCC(C(=O)c2cc(Cl)ccc2OC)C1 (stereo not drawn) | ? | -75* | ? | -3% | -2% | -3%
CCCC(C)NC(=O)COC(=O)c1c(C)n(C2CC2)c2ccc(OC)cc12 (stereo not drawn) | . | . | . | . | . | 7%
COc1ccc(CCNCc2ccc(Br)cc2)cc1OC | 21µM* | -27 | ? | -8% | -25% | i
COC(=O)[C@]12OC[C@]34C([C@@H](O)[C@@H]1O)[C@]1(C)CC(=O)C(O)=C(C)[C@@H]1C[C@H]3OC(=O)[C@H](O)[C@@H]24 (stereo partly drawn) | 2.9µM* | -23 | 1.5µM* | ? | ? | 1%
CN1CCN2C(=O)N(c3ccccc3)C[C@H]2C1 | . | . | . | . | . | 45%[176 µM]
O=C1c2ccccc2C(=O)c2c1ccc1c(=O)n(-c3ccccc3)[nH]c21 | ? | -12 | 23µM* | 11% | 8% | -10%
COCCOCCO | -3%[92.5 µM] | . | -12%[92.5 µM] | . | . | -8%[57.4 µM]
C[C@@H]1CN([C@H](C)CO)C(=O)c2c(c3ccccc3n2C)-c2ccccc2CO[C@H]1CN(C)Cc1ccc(-c2ccccc2)cc1 | 18µM* | ? | 21µM* | 16µM* | 21µM* | 13%
COCc1cn(C[C@H]2C[C@@H]3CCN2C[C@@H]3C(=O)NCc2ccccc2)nn1 | . | . | . | . | . | 12%[176 µM]
COC(=O)C1=C(N)Oc2c(c(=O)oc3ccccc23)[C@]12C(=O)N(C)c1ccccc12 | ? | 0 | ? | 1%[9.24 µM] | 16% | ?
SMILES | DT40 TDP1 CPT | IL-1B inflam inh | DT40 TDP1 no CPT | HT1080 IDH1KD tx | HT1080NT lethal | ALOX12 inh
Cc1cc(N2C(=O)CC(N3CCC(n4c(=O)[nH]c5ccccc54)CC3)C2=O)no1 (stereo not drawn) | ? | 0 | ? | 16% | 23% | ?
CNCCc1ccc(OC)c(OC)c1 | -27% | -19 | -18% | 0% | -6% | 44%
CCOC(=O)[C@]12Cc3cc(Cl)ccc3[C@H]1N(C(C)C)C(=O)c1ccccc12 | 2.6µM* | . | 3.3µM* | 3.3µM* | 4.6µM* | ?
CC1OC(OC2CCC3(C=O)[C@H]4CCC5(C)C(C6=CC(=O)OC6)CCC5(O)[C@@H]4CCC3(O)C2)CC(O)C1O (stereo partly drawn) | . | . | . | . | . | -9%
COc1cc(-n2c(=S)[nH]c3ccccc3c2=O)c(Cl)cc1Cl | ? | 0 | 26µM* | ? | ? | ?
COc1ccc2c(c1)C1(CCN(C(=O)Nc3ccc4c(c3)OCCO4)C1)C(=O)N2C (stereo not drawn) | . | . | . | . | . | 1%
